Experimental findings from PubChem BioAssay (EPA / NIEHS) are described below.

Molecules are shown by their SMILES. Results filed as inconclusive are left out. Activity calls are given as the source filed them. How the source made its calls: active means hit-call score of the fitted dose curve at least 0.9, where 1 is the maximum; inconclusive means response in the unintended direction; inactive means score below 0.9.

Chain of Glycogen synthase kinase-3 beta (Homo sapiens) (P49841 whole entry, looked up): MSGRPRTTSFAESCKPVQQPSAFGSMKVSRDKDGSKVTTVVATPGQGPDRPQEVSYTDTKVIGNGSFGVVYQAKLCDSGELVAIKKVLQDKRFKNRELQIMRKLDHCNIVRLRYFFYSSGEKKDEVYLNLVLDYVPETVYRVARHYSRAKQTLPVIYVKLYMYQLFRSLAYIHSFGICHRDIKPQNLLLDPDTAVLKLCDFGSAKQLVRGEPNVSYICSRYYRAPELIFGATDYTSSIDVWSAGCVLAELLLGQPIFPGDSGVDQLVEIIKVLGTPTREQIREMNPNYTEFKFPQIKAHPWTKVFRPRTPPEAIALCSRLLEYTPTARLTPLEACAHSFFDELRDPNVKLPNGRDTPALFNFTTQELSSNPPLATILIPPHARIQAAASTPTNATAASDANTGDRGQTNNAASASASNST

The target in the experiment is Glycogen synthase kinase-3 beta (Homo sapiens) (UniProt P49841). As to the kind of experiment: NVS_ENZ_hGSK3b: NovaScreen (NVS) Enzymatic Assay for human Glycogen Synthase Kinase-3 beta (GSK3b) (AID 2283165). As to the method:
NVS_ENZ_hGSK3b is a biochemical, single-readout assay that uses extracted gene-proteins in a cell-free assay. Measurements were taken 1 hour after chemical dosing in a 384-well plate.NVS_ENZ_hGSK3b is one of one assay component(s) measured or calculated from the NVS_ENZ_hGSK3b assay. It is designed to make measurements of enzyme activity, a form of enzyme reporter, as detected with fluorescence intensity signals by Fluorescence and electrophoretic mobility shift technology.Data from the assay component NVS_ENZ_hGSK3b was analyzed into 1 assay endpoint. This assay endpoint, NVS_ENZ_hGSK3b, was analyzed in the positive analysis fitting direction relative to DMSO as the negative control and baseline of activity. Using a type of enzyme reporter, loss-of-signal activity can be used to understand changes in the enzymatic activity as they relate to the gene GSK3B. Furthermore, this assay endpoint can be referred to as a primary readout, because this assay has produced multiple assay endpoints where this one serves a enzymatic activity function. To generalize the intended target to other relatable targets, this assay endpoint is annotated to the kinase intended target family, where the subfamily is serine/threonine kinase.
Binding assays used specific radioligands (tritiated, iodinated) with non-radioactive competitive displacement ligands in agonist or antagonist protocols (as indicated) and various reference compounds and inhibitors to titrate specific binding to receptors and transporters. Most enzyme assays (CYPs, kinases, phosphatases, proteases, HDACs) used recombinant protein and specific substrates (fluorescence mostly, some colorimetric and radioactive) and inhibitors, followed by a biochemical separation of substrate and product. All assays for the biochemical HTS were initially run in duplicate at a single concentration (10 uM for CYP450 assays and 25 uM for all others). Assay-chemical combinations meeting a pre-defined threshold (e.g., 30% inhibition and other criteria defined below) were then run in singleton concentration-response format with maximum concentration of 20 uM for CYPs and 50 uM for all others. Each assay was run with positive and negative controls, and concurrent controls on every plate. The follow-up (secondary) screen tested active chemical-pairs in concentration series, as well as a few additional assays not tested in the primary screen, some selected negative inactives, and several cases re-run in the concentration series for confirmatory purposes.
As for `O=c1ccc2ccccc2o1`, the result was inactive.
Same read-out and setting: then `CCN(Cc1cccnc1)C(=O)c1cccc(Cl)c1[C@]1(C)C(=O)N(Cc2ccc(OC)cc2OC)c2ccc(Cl)cc21`, with “inactive”.
Same read-out and setting: then `COc1ccc2cc(S(=O)(=O)N[C@H](CC(=O)N[C@H](Cc3ccc(CN4[C@H](C)CCC[C@@H]4C)cc3)C(=O)N(C)C(C)C)c3ccc4c(c3)OCO4)ccc2c1`, with “inactive”.
Same read-out and setting: under `Clc1cc(Cl)c2c(c1)N=C1CCCCCN1C2` stands “inactive”; under `CCCCCCCCOC(=O)c1cc(O)c(O)c(O)c1`, “inactive”.
Consider `OC12N=C(c3ccccc3)SC1Cc1cc(Cl)ccc12` (stereo unspecified), for which the outcome was inactive.
With `CCCCCCCCCCCCO`, the outcome was inactive.
On the same count and under the same terms, under `O=C(O)c1ccccc1-n1cc(C(=O)O)c(=O)c2cc(Nc3c(F)cc(F)cc3Cl)c(Cl)cc21` stands “inactive”.
As a reminder, the AC50 is the concentration giving half of the maximal activity seen. Consider `CN1C(=O)N(c2ccccc2Br)Cc2cnc(Nc3ccc4c(c3)OCC(CO)O4)nc21` (stereo unspecified), for which the AC50 is 7.73 µM (active).
As to `Oc1ccccc1`, the call was inactive.
The same measure, in the same setting: then `CC1=CC(=O)/C(=C(/C)O)C(=O)O1`, with “inactive”.
